Among the data in PubChem BioAssay (NCI) are growth values, retold here.

What all share (test): NCI-60 one-dose screen, 48 h (100 = growth as untreated, 0 = no growth, -100 = all killed)
In experiment [1] the test system is HCT-15 colon. To be noted: 10 µM unless noted.
The test system of experiment [2] is HT29 colon. To be noted: 10 µM unless noted.
The subject of experiment [3] is SNB-75 CNS. The note with it: 10 µM unless noted.
Experiment [4] has as its system U251 CNS. To be noted: 10 µM unless noted.
For experiment [5], the system named is PC-3 prostate. The note with it: 10 µM unless noted.
Experiment [6] concerns SK-MEL-5 melanoma. The note with it: 10 µM unless noted.
Experiment [7] has as its system LOX IMVI melanoma. The note with it: 10 µM unless noted.
Experiment [8] relates to SK-MEL-28 melanoma. The note with it: 10 µM unless noted.
Experiment [9] has as its system SK-MEL-2 melanoma. The note with it: 10 µM unless noted.
Experiment [10] concerns EKVX NSCLC. The note with it: 10 µM.
For experiment [11], the system named is TK-10 renal. To be noted: 10 µM unless noted.
In experiment [12] the test system is ACHN renal. The note with it: 10 µM unless noted.
Experiment [13] relates to CAKI-1 renal. The note with it: 10 µM unless noted.
The subject of experiment [14] is CCRF-CEM leukemia. To be noted: 10 µM.
The subject of experiment [15] is MOLT-4 leukemia. The note with it: 10 µM unless noted.
Experiment [16] relates to UACC-62 melanoma. To be noted: 10 µM unless noted.
In experiment [17] the test system is SN12C renal. To be noted: 10 µM unless noted.
For experiment [18], the system named is UO-31 renal. The note with it: 10 µM unless noted.
The subject of experiment [19] is A498 renal. The note with it: 10 µM unless noted.
Experiment [20] deals with SNB-19 CNS. To be noted: 10 µM unless noted.

The panel holds about 83,000 compounds, 20% with a hit somewhere; the sample as a whole holds those more often.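 Single-concentration screen, 48 h exposure, 96-well plates. Endpoint: percent growth. Below 10 = active.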 Unmarked numbers belong to inactive results. Calls of active or inactive are those of the source.

In the case of `CCCCCN1CCN(C(CC(=O)c2ccccc2)C(=O)c2ccccc2)CC1` (configuration not stated), the growth was 94.5% in experiment [1]; 96.4% in [2]; 100% in [3]; 92.6% in experiment [4]; 92.6% in experiment [5]; 106% in experiment [6]. Besides, the growth in [7] is 82.8%; in [8], 119%; in [9] it was 104%; in experiment [10] it was 110%; in experiment [11] it was 99.9%; in experiment [12], 106%. Besides, the growth in experiment [13] was 81.6%; in experiment [14], -14.7% (active); in experiment [15], 27.9%.
With `CC(C)C(=O)c1ccc(Cl)s1`, the growth was 97.5% in [1]; 120% in [2]; 80.9% in experiment [3]; 99.2% in [4]; 103% in [5]; 92.8% in experiment [6]. In addition, the growth was 100% in experiment [16]; 91% in [7]; 111% in experiment [8]; 96.5% in [9]; 99.3% in experiment [17]; 79.1% in experiment [18]. Further, the growth was 104% in experiment [12], 107% in [13], 79.6% in experiment [19] and 97.4% in experiment [15].
Turning to `O=C(CCCC(=O)Nc1ccc(Cn2nnc3cc(Cl)c(Cl)cc32)cc1)Nc1ccc(CN2N=NC3C=C(Cl)C(Cl)=CC32)cc1` (configuration not stated), the growth is 97.3% in experiment [1]; 86.5% in [2]; 86.2% in experiment [20]; 84.2% in experiment [4]; 60.2% in experiment [5]; 89.8% in experiment [6]. Moreover, the growth in experiment [16] was 62.3%; in experiment [7], 78.8%; in [8], 103%; in experiment [9], 87.7%; in experiment [10], 75.6%; in experiment [17], 89.9%. The growth in [18] is 50.4%; in experiment [11] it was 107%; in experiment [12] it was 83.8%; in [19], 78.3%; in experiment [14], 68.1%; in [15] it was 83.2%.
In the case of `CC1(c2ccc(Br)cc2)NC(=O)NC1=O` (configuration not stated), the growth in experiment [1] was 106%; in experiment [2], 106%; in experiment [20] it was 105%; in [4] it was 97.2%; in [5] it was 103%; in experiment [6], 104%. The growth is 101% in experiment [16]; 100% in experiment [7]; 112% in [8]; 122% in experiment [9]; 109% in experiment [10]; 100% in experiment [17]. In addition, the growth in [18] is 94.9%; in [11], 106%; in experiment [12], 104%; in [13] it was 97.8%; in experiment [19], 99.5%.
For `COc1cccc2c1nc1cccc(OC)c1[n+]2[O-]`, the growth in [1] is 47.4%; in experiment [2] it was 53.9%; in experiment [20] it was 46.9%; in experiment [4], 46.6%; in experiment [5], 73.2%; in experiment [6], 62%. Further, the growth is 39.6% in experiment [16]; 31.9% in [7]; 103% in experiment [8]; 35.6% in [9]; 57.8% in experiment [10]; 43.7% in experiment [17]. The growth was -0.522% (active) in experiment [18]; 75.8% in [11]; 2.52% (active) in [12]; 52.8% in [13]; 65.4% in experiment [19]; 3.09% (active) in [14]. Besides, in [15], the growth is -1.14% (active).
As for `CCOc1ccc(Br)cc1/C=C(\C#N)c1ccc([N+](=O)[O-])cc1`, the growth in [1] is 84.7%; in experiment [2], 87.1%; in [3], 22.1%; in experiment [4], 67.3%; in experiment [5] it was 71.2%; in [6], 81.8%. In addition, the growth in [16] is 91.7%; in experiment [7] it was 87.8%; in experiment [8], 58.6%; in experiment [9], 88.6%; in experiment [17], 85.3%; in experiment [18] it was 81.5%. For the same molecule, the growth in experiment [12] was 68%; in [13] it was 77.7%; in experiment [19], 80.2%; in experiment [15] it was 82.7%.
Regarding `O=C1CSC(c2ccccc2Cl)N1c1nnc(-c2ccncc2)o1` (configuration not stated), the growth is 98.5% in experiment [1]; 98.4% in experiment [2]; 95.4% in experiment [3]; 96.6% in experiment [4]; 98.5% in [5]; 92.3% in experiment [16]. Further, the growth is 102% in experiment [7]; 101% in experiment [8]; 101% in experiment [9]; 93.2% in experiment [10]; 98.3% in experiment [17]; 90.8% in [18]. The growth in experiment [12] was 94.3%; in experiment [13], 107%; in [19], 72.4%; in experiment [14], 102%; in [15], 94.3%.
With `Cn1cnc2nc[nH]c2c1=S`, the growth was 101% in experiment [1]; 94.5% in experiment [2]; 103% in experiment [20]; 103% in [4]; 86.4% in experiment [5]; 100% in experiment [6]. The growth was 98.5% in experiment [16]; 99.4% in experiment [7]; 112% in [8]; 106% in experiment [9]; 113% in [10]; 94.8% in [17]. Further, the growth in experiment [18] was 71.2%; in experiment [11] it was 88.4%; in experiment [12], 97%; in experiment [13], 97.9%; in experiment [14] it was 98.7%; in [15], 102%.
Consider `COc1cc(OC)c(/C=C/c2ccc3ccccc3[n+]2C)c(OC)c1`, for which the growth was 77.5% in experiment [1]; 3.11% (active) in experiment [2]; 11.2% in experiment [3]; 13.3% in experiment [4]; 10.7% in experiment [5]; -74% (active) in [6]. Further, the growth was 0.263% (active) in experiment [16]; -33.2% (active) in experiment [7]; 9.89% (active) in experiment [8]; -4.21% (active) in [9]; 12.3% in experiment [17]; 65.9% in experiment [18]. The growth is 25.6% in [12], 68.4% in experiment [13], 7.12% (active) in [19] and -50.3% (active) in experiment [15].
